Measured values from PubChem BioAssay (NCATS).
Where “and” joins values, the source holds several entries; their conditions need not be identical. Equal entries are not always repeated. Records with an inconclusive call do not appear. Calls of active or inactive are those of the source. Unless noted, the call rests on the fitted dose curve; in most records, active means well fitted curve in the direction sought with a large enough effect; inconclusive means small, poorly fitted or top-dose-only effect, or another doubt; inactive means no such curve, though single readings can be large; an effect the other way counts as inactive or inconclusive.

Key:
[1] = target: Alpha-galactosidase A (Homo sapiens) (UniProt P06280); assay: Counterscreen for Glucocerebrosidase Inhibitors: qHTS Assay for Human alpha-Galactosidase at pH 4.5 (AID 992); further: 0% is about no effect
Procedure, shortened: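 Read-out is 4-methylumbelliferone fluorescence (365 nm excitation, 440 nm emission) after a pH 10 NaOH/glycine stop. Reactions held 2 nM enzyme and 80 uM substrate at pH 4.5 for 20 min at room temperature.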

[2] = target: alpha-glucosidase (Oryza sativa, rice) (UniProt Q653V4); assay: Counterscreen for Glucocerebrosidase Inhibitors: qHTS Assay for Rice alpha-Glucosidase at pH 5.0 (AID 997);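 further: 0% = full activity with enzyme and -100% = basal without enzyme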
Procedure, shortened: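 Rice alpha-glucosidase (4 nM final) with 400 uM 4-methylumbelliferyl-alpha-D-glucopyranoside in citrate buffer pH 5.0, 20 min at room temperature, stopped at pH 10; fluorescence 365/440 nm, compounds 0.7 nM–77 uM, AC50 from Hill fits.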

[3] = Validation of Assay for Modulators of Lamin A Splicing (AID 1459; active means well fitted curve in the direction sought with a large enough effect in the signal ratio; the % refers to the signal ratio;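 further: cells exposed to compound for two days before reading; 0% is about no effect; ratio rise marks activators and ratio drop marks inhibitors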)
Procedure, shortened: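 Splicing correction read as GFP (500-530 nm) over DsRed2 (575-640 nm) object intensity after 48 h compound exposure of reporter HeLa S3 clones (600 cells/well, 2% FBS medium); ancitabine and cycloheximide titrations, 0.5% DMSO as vehicle.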

[4] = qHTS Assay for Lipid Storage Modulators (AID 1519; calls by dose curve; on activity change, negative = inhibition: on the % scale 0 is the no-effect control and ±100 the full control effect); settings: Drosophila S3 cells, BODIPY lipid droplet/cell ratio, laser cytometry, cells loaded with oleic acid; for activity change, negative = inhibition: at 57.5 µM (top of the series)
Procedure, shortened: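 Cells seeded at 5,000 per well were treated with compounds over a concentration series and loaded with oleic acid (400 uM, as added). Lipid droplet fluorescence (488 nm excitation, 500-530 nm channel) was read by laser-scanning cytometry and normalized to 20 uM Triacsin C.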

[5] = Counterscreen for APE1 Inhibitors: Fluorescent Dye Displacement Validation Assay (AID 1707);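 further: plate controls were ThO with dsDNA and no compound for no effect and ThO without dsDNA for full effect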
Procedure, shortened: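 ThO 250 nM + dsDNA 50 nM (THF abasic site, 5'-TAMRA), Tris-HCl pH7.5/50mM NaCl/2 mM MgCl2/0.01% Tween-20; compounds pin-transferred; ex 480/em 540 nm endpoint. Neutral = no compound; no-DNA ThO wells = negative control.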

[6] = qHTS for differential inhibitors of proliferation of Plasmodium falciparum line 7G8 (AID 1815);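 further: parasite growth measured after three days of incubation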; further: potency means the concentration at half of the fitted maximal effect;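 on activity change, negative = inhibition: plate controls were vehicle wells for no effect and reference inhibitor wells for full effect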
[7] = qHTS for differential inhibitors of proliferation of Plasmodium falciparum line GB4 (AID 1816); settings: Potency: Plasmodium falciparum GB4 proliferation inhibition;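 further: parasite growth measured after 72 h incubation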; further: potency means the concentration at half of the fitted maximal effect;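 on activity change, negative = inhibition: 0% = vehicle DMSO and -100% = reference inhibitor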
[8] = qHTS for differential inhibitors of proliferation of Plasmodium falciparum line 3D7 (AID 1876); further: potency means the concentration at half of the fitted maximal effect
[9] = target: DNA repair nuclease/redox regulator APEX1 (Homo sapiens) (UniProt P27695); assay: qHTS Validation Assay for Inhibitors of the Human Apurinic/apyrimidinic Endonuclease 1 (APE1) (AID 1705; further: potency means the concentration at half of the fitted maximal effect;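 on activity change, negative = inhibition: TAMRA fluorescence gain over two minutes as APE1 cuts a quenched THF abasic duplex; on the % scale 0 is the no-effect control and ±100 the full control effect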)
Procedure, shortened: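 Activity read as rising fluorescence (598 nm emission, 525 nm excitation) from incision of a TAMRA/BHQ-2 duplex carrying a THF abasic site (50 nM). Compound and enzyme sat 15 min at RT before substrate start; signal change between first and third 60-s reads.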

[10] = target: Endonuclease 4 (Escherichia coli (strain K12)) (UniProt P0A6C1); assay: Counterscreen for APE1 Inhibitors: qHTS Validation Assay for Inhibitors of Endonuclease IV (AID 1708); further: potency means the concentration at half of the fitted maximal effect; on activity change, negative = inhibition: on the % scale 0 is the no-effect control and ±100 the full control effect
Procedure, shortened: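 Cleavage of a quenched abasic-site DNA duplex (50 nM, 5'-TAMRA, 3'-BHQ-2) by 2 nM enzyme is followed as fluorescence increase. Compounds are preincubated with enzyme 15 min at room temperature before substrate addition.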

[11] = measured here: cell count channel max response
[12] = measured here: lipid channel max response

DNA repair nuclease/redox regulator APEX1 (Homo sapiens), sequence (P27695 whole entry, looked up): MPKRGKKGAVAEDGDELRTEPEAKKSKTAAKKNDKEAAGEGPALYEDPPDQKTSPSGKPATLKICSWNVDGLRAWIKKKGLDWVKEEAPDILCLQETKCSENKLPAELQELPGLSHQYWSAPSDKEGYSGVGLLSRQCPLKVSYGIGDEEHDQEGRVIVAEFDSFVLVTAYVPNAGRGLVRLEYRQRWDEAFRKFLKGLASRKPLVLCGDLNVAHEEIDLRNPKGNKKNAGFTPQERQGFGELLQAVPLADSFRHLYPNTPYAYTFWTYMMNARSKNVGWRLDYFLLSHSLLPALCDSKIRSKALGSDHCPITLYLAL
Alpha-galactosidase A (Homo sapiens), sequence (P06280 whole entry, looked up): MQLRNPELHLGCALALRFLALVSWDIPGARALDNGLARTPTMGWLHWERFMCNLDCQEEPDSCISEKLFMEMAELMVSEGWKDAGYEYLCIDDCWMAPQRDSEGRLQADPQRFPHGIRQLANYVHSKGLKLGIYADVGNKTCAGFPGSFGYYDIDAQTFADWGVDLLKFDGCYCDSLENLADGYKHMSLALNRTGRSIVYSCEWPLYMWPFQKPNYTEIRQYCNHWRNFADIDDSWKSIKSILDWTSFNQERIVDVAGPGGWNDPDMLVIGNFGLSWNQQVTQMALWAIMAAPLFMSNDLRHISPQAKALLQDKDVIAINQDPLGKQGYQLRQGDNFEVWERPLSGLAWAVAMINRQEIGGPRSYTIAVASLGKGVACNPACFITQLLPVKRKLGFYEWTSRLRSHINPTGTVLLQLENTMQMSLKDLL

NCCNS(=O)(=O)c1cccc2c(Cl)cccc12
-12.2%: max response [4, 12]
inactive: outcome [1] | outcome [2] | outcome [3] | activity change, negative = inhibition [4] -0.563% | Potency [5]
active: Potency [6] 7.08 µM | Potency [7] 8.91 µM | Potency [8] 12.6 µM
-2.01%: max response [4, 11]

NC/C=C\C(=O)O
inactive: outcome [1] | outcome [2] | outcome [3] | activity change, negative = inhibition [4] 4.68% and 0.384% | Potency [5] | Potency [6] | Potency [7] | Potency [8]
-7.52% and 26.3%: max response [4, 11]
-6.79% and 26.6%: max response [4, 12]

CCCCCCCCCC[Si](C)(C)CCC(=O)NC(Cc1ccc(C)cc1)c1ccccc1 (stereo not drawn)
inactive: outcome [3] | Potency [9] | Potency [5] | Potency [10]

O=c1onc2cnc3ccccc3n12
inactive: outcome [1] | outcome [2] | outcome [3] | activity change, negative = inhibition [4] 0.198% | Potency [5] | Potency [10]
54.9%: max response [4, 12]
54.3%: max response [4, 11]

O=C(O)C1=CC(=C(c2ccc(O)c(C(=O)O)c2)c2ccc(O)c(C(=O)O)c2)C=CC1=O
22% and 58.3%: max response [4, 12]
16.1% and 56.8%: max response [4, 11]
inactive: outcome [1] | outcome [2] | outcome [3] | activity change, negative = inhibition [4] 3.23% and 0.986% | Potency [5]
active: Potency [10] 0.708 µM

O=C(O)c1cc2cc(F)ccc2[nH]1
24.2% and 29.2%: max response [4, 12]
inactive: outcome [1] | outcome [2] | outcome [3] | activity change, negative = inhibition [4] 8.59% and -0.743% | Potency [9] | Potency [10] | Potency [8]
14.4% and 31%: max response [4, 11]

Oc1cc(O)c2c(c1)O[C@H](c1ccc(O)c(O)c1)[C@@H](O)C2
-12.7%: max response [4, 11]
inactive: outcome [3] | activity change, negative = inhibition [4] 1.15% | Potency [5] | Potency [10] | Potency [6] | Potency [7] | Potency [8]
-13.1%: max response [4, 12]

CC(C)Cn1c(=O)n(C)c(=O)c2[nH]cnc21
inactive: outcome [1] | outcome [2] | outcome [3] | activity change, negative = inhibition [4] 2.93% | Potency [9] | Potency [5] | Potency [6] | Potency [7] | Potency [8]
8.14%: max response [4, 11]
8.87%: max response [4, 12]

N=S(=O)(O)Cc1noc2ccccc12
20%: max response [4, 12]
inactive: outcome [3] | activity change, negative = inhibition [4] -0.718% | Potency [9] | Potency [5] | Potency [8]
21.5%: max response [4, 11]

COC1(C2=NCCN2)COc2ccccc2O1 (stereo not drawn)
inactive: outcome [3] | Potency [9] | Potency [5] | Potency [10] | Potency [6] | Potency [8]

[Li+]
inactive: outcome [2] | outcome [3] | Potency [9] | Potency [5] | Potency [10] | Potency [6] | Potency [7] | Potency [8]

Cn1cc(C(F)(F)F)nc1-c1ccc(OCC(O)CNCCOc2ccc(O)c(C(N)=O)c2)cc1 (stereo not drawn)
inactive: outcome [3] | Potency [9] | Potency [5] | Potency [10]
active: Potency [6] 12.6 µM | Potency [7] 12.6 µM | Potency [8] 2.82 µM

OCC1NCC(O)C(O)C1O (stereo not drawn)
inactive: outcome [3] | Potency [9] | Potency [5] | Potency [10] | Potency [6] | Potency [7] | Potency [8]

O=C(O)C1CN(CCCP(=O)(O)O)CCN1 (stereo not drawn)
inactive: outcome [3] | Potency [9] | Potency [5] | Potency [10] | Potency [6] | Potency [7] | Potency [8]

N=C(N)c1ccc(N)cc1
inactive: outcome [1] | outcome [2] | outcome [3] | Potency [9] | Potency [5] | Potency [10] | Potency [6] | Potency [8]

CC(C)C[C@H](NC(=O)[C@H](O)[C@H](N)Cc1ccccc1)C(=O)O
inactive: outcome [3] | Potency [9] | Potency [5] | Potency [10] | Potency [6] | Potency [7] | Potency [8]

C=CCN1CCc2c(cc(O)c(O)c2Br)[C@@H](c2ccccc2)C1
active: Potency [6] 5.01 µM | Potency [7] 5.01 µM | Potency [8] 7.08 µM
inactive: outcome [3] | Potency [9] | Potency [5] | Potency [10]

C=CCn1c(=O)c2c(nc(-c3ccc(S(=O)(=O)O)cc3)n2C)n(C)c1=O
inactive: outcome [1] | outcome [2] | outcome [3] | Potency [9] | Potency [5] | Potency [10] | Potency [6] | Potency [7] | Potency [8]

CCCCCCCCCC(=O)NC(CN1CCOCC1)[C@H](O)c1ccccc1 (stereo partly drawn)
active: Potency [6] 1.26 µM | Potency [7] 2 µM | Potency [8] 6.31 µM
inactive: outcome [3] | Potency [9] | Potency [5] | Potency [10]

CCCCCC[C@@H]([C@@H](C)O)n1cnc2c(N)ncnc21
inactive: outcome [3] | Potency [9] | Potency [5] | Potency [6] | Potency [7]

C=CC[C@H](N)C(=O)O
inactive: outcome [1] | outcome [2] | outcome [3] | Potency [9] | Potency [5] | Potency [10] | Potency [6] | Potency [7] | Potency [8]

O=c1cc(O)cc(/C=C/c2ccc(O)c(O)c2)o1
inactive: outcome [3] | Potency [5]
active: Potency [9] 0.794 µM | Potency [6] 8.91 µM | Potency [7] 12.6 µM

CCN(CC)CCOC(=O)c1cc(Cl)c(N)cc1OC
inactive: outcome [1] | outcome [2] | outcome [3] | Potency [9] | Potency [5] | Potency [10] | Potency [6] | Potency [7] | Potency [8]

CCN(c1nc(N)c(C(=O)N=C(N)N)nc1Cl)C(C)C
active: Potency [6] 11.2 µM | Potency [7] 7.94 µM | Potency [8] 10 µM
inactive: outcome [2] | outcome [3] | Potency [9] | Potency [5] | Potency [10]

N#CC(C#N)=C(N)/C(C#N)=C/c1ccc(O)cc1
inactive: outcome [1] | outcome [2] | outcome [3] | Potency [9] | Potency [5] | Potency [10]

Nc1ccc(N2C(=O)c3ccccc3C2=O)c(Cl)c1
inactive: outcome [1] | outcome [2] | outcome [3] | Potency [9] | Potency [5] | Potency [10] | Potency [6] | Potency [7] | Potency [8]

COC(=O)C(C)(N)Cc1ccc(O)cc1 (stereo not drawn)
active: Potency [7] 14.1 µM
inactive: outcome [3] | Potency [9] | Potency [5] | Potency [10]

CC[C@H](NC(=O)c1c(C)c(-c2ccccc2)nc2ccccc12)c1ccccc1
inactive: outcome [1] | outcome [2] | outcome [3] | Potency [9] | Potency [5] | Potency [10]
active: Potency [6] 7.08 µM | Potency [7] 11.2 µM
